Source: PubChem BioAssay
A selection: hits, their analogues and other compounds. The true share with any hit is near 8.7%.
JMJD2A Tudor: inhibitors of human JMJD2A Tudor domain; O75164; AlphaScreen JMJD2A-Tudor / H3K4me3 peptide binding; Potency, µM (highest dose often 114 µM), without a hit: at the highest dose activity change, negative = inhibition, hits mostly inhibitors; hit rate 4.4% among 390,000; note: % is set by controls: 0 for no effect and ±100 for the full control effect; nearly all actives have a fitted effect of over 50% in size
Target sequence (O75164 whole entry, looked up, the tested form may be a part): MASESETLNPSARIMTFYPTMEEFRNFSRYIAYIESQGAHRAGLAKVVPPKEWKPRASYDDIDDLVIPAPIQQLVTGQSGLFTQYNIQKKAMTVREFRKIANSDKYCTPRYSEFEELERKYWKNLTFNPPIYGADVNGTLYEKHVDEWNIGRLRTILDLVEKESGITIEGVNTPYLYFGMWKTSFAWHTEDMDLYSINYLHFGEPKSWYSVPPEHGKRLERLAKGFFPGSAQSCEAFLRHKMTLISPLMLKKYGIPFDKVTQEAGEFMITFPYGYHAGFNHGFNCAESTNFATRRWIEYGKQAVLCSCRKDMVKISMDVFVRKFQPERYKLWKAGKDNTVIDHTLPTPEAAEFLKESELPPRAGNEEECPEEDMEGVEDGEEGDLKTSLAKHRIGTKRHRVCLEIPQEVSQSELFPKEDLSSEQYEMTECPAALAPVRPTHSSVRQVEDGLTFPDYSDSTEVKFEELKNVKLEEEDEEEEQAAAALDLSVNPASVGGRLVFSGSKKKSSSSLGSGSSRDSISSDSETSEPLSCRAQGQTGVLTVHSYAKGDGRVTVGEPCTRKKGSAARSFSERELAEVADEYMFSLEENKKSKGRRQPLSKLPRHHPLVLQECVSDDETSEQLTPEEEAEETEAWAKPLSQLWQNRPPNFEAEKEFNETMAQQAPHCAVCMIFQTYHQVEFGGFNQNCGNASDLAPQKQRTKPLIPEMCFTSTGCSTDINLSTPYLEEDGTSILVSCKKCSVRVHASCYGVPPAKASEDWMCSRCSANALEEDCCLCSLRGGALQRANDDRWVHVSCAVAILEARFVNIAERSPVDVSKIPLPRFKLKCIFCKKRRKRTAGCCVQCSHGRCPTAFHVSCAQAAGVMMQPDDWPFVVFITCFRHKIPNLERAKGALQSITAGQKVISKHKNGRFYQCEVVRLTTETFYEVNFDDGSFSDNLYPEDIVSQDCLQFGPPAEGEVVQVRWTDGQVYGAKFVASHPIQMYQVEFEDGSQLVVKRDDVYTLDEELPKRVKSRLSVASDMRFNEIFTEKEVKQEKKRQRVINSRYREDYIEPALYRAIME
Sfp inh: Sfp phosphopantetheinyl transferase inhibition; Potency, µM, for the others: largest response in the series, negative = inhibition, most hits filed as inhibitors; Q9F4F7; AID 1490; hit rate 3.5% among 310,000; Biochemical Sfp PPTase activity, qHTS;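 note: the enzyme is Sfp with the accession as filed and its product quenches rhodamine fluorescence; 0% = enzyme reaction without inhibitor and -100% = no enzyme wells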
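Fluorescence-quenching assay with 15 nM Sfp, 5 uM rhodamine-CoA and 12.5 uM BHQ-2-labelled ybbR peptide in pH 7.6 Hepes/MgCl2 buffer. Enzyme was pre-incubated with compound for 15 min at room temperature. Rate was taken from the 30-min fluorescence change (525/598 nm).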
12-LOX inh: inhibitors of human 12S-lipoxygenase ALOX12. P18054. purified 12hLO, xylenol orange hydroperoxide absorbance. Potency, µM (series often up to 108 µM), for inactives: at the top dose activity change, negative = inhibition, actives largely listed as inhibitors. hit rate 1.1% among 580,000. AID 1671190; note: % is set by controls: 0 for no effect and ±100 for the full control effect
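Purified human 12hLO (150 nM final) in 25 mM Hepes, 0.01% Triton X-100, pH 7.0 was preincubated 15 min at room temperature with compound. Then 40 uM arachidonic acid was added, 30 min. Hydroperoxide was read by Fe-XO absorbance ratio 573/405 nm.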
BAZ2B inh: blocks human BAZ2B. Q9UIF8. Potency, µM (titrated, usually from 114 µM), for inactives: at the highest dose activity change, negative = inhibition, most hits filed as inhibitors. AlphaScreen BAZ2B-H3K14Ac peptide displacement. hit rate 4.4% among 360,000; note: % is set by controls: 0 for no effect and ±100 for the full control effect; nearly all actives have a fitted effect of over 60% in size
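Inhibition is scored as reduced AlphaScreen emission. The BAZ2B/b-H3(5-23)K14Ac complex (50 nM each) in PBS pH 7.4, 0.01% Tween-20 meets compound (up to 110 uM) for 30 min at RT before bead addition.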
HP1b binding inh: blocks HP1-beta chromodomain binding to methylated histone tails | Potency, µM (series often up to 114 µM), inactives show at the highest dose activity change, negative = inhibition, actives largely listed as inhibitors | hit rate 0.56% among 390,000 | P83916 | AlphaScreen HP1-beta / biotin-H3K9me3 peptide binding; note: nearly all actives have a fitted effect of over 70% in size
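HP1-beta protein (50 nM final) preincubated 30 min at room temperature with biotinylated H3(1-18)K9me3 peptide (50 nM) in PBS pH 7.4, 0.01% Tween-20, then compound added for 30 min. AlphaScreen streptavidin donor/nickel chelate acceptor beads (10 ug/mL final), 30 min dark, luminescence read.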
G9a inh: G9a (human) methyltransferase inhibition. Q96KQ7. hit rate 8.8% among 350,000. G9a H3K9 monomethylation, AlphaScreen, 2 h. Potency, µM (top dose mostly 102 µM), for the others: at the highest dose activity, negative = inhibition, hits mostly inhibitors; note: % is set by controls: 0 for no effect and ±100 for the full control effect; nearly all actives have a fitted effect of over 75% in size
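G9a (20 nM) preincubated 15 min RT with compounds, then 500 nM biotinylated H3K9 peptide and 20 uM SAM added; 2 h RT reaction. Monomethyl-H3K9 product detected by AlphaScreen with anti-H3K9me1 antibody, streptavidin donor and anti-rabbit IgG acceptor beads.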
Numbers without * were called inactive; ? = inconclusive; . = not tested or not shown; [ ] = another dose, or the depositor's remark. Calls come from the whole dose curve; as a rule, active = well fitted curve in the direction sought with a large enough effect; inconclusive = small, poorly fitted or top-dose-only effect, or another doubt; inactive = no such curve, though single readings can be large; an effect the other way counts as inactive or inconclusive. Potency is the fitted concentration of half-maximal effect.

SMILES | JMJD2A Tudor | Sfp inh | 12-LOX inh | BAZ2B inh | HP1b binding inh | G9a inh
CCCCc1ccc2[nH]c(C)c(CCN)c2c1 | . | . | 3.16µM* | . | . | .
O=C(c1ccccc1)N1C[C@@H]2C[C@H](C1)c1c(/C=C/c3ccc(Cl)cc3)ccc(=O)n1C2 | . | . | 8.5%[176 µM] | . | . | .
COc1cc(C=O)cc2c1OCO2 | . | . | -25.1% | . | . | .
O=C(c1ccc2nc(-c3ccco3)c(-c3ccco3)nc2c1)N1CCC2(CC1)OCCO2 | 89.1µM* | 8.91µM* | . | 56.2µM* | -9.5% | ?
COc1ccc(N2C(=O)NC(=O)/C(=C\c3cn(C)c4ccccc34)C2=O)cc1 | -14.1% | -13.2% | . | -9.3% | 29.8% | 25.0%[0.501 µM]
CC(C)N1CC2CCC(C1)N2S(C)(=O)=O | . | . | 5.9%[12.5 µM] | . | . | .
CN1C(=O)C(=Cc2ccc(SC3CCCCC3)o2)C(=O)N(C)C1=O | ? | 56.2µM* | ? | 56.2µM* | ? | 12.6µM*
O=C1c2ccccc2C(=O)c2ccccc21 | . | 21.5% | 1.8% | . | . | -0.4%[59 µM]
CN(C)c1ccc(NC(=O)CN2C(=O)CN=C(c3ccccc3)c3cc(Cl)ccc32)cc1 | 28.2µM* | 79.4µM* | 9.5%[57.4 µM] | 35.5µM* | ? | 39.8µM*
CCOc1c(Cl)cc(CNCCc2c[nH]c3ccccc23)cc1OC | ? | 56.2µM* | ? | ? | -0.2% | ?
CN1C(=O)C(=Cc2ccccc2OCc2ccc(C(=O)O)cc2)C(=O)N(C)C1=O | -11.2% | -28.0% | -16.6% | 2.5% | 36.0% | ?
CN1CCN2c3ccccc3CC3(C(=O)N(C)C(=O)N(C)C3=O)C2C1 (stereo not given) | -4.1% | -1.3% | 71.5% | 3.8% | 27.9% | .
CN1C(=O)C(=Cc2ccc(N3CCCCC3)o2)C(=O)N(C)C1=S | -33.2% | 56.2µM* | 3.4% | -28.8% | -13.2% | .
CC(C)n1c(O)c(C2c3cc(Cl)ccc3Oc3[nH]c(=O)n(C(C)C)c(=O)c32)c(=O)[nH]c1=O (stereo not given) | -16.2% | 28.2µM* | . | -23.8% | 9.1% | 4.47µM*
O=C1NC(=O)N(CCc2ccc(F)cc2)C(=O)/C1=C/c1cccs1 | 56.2µM* | 25.1µM* | ? | -32.6% | -3.7% | 3.16µM*
CCN(CC)c1ccc(C=C2C(=O)N(C)C(=S)N(C)C2=O)o1 | -30.1% | -17.1% | -19.0% | ? | -25.3% | 20µM*
CCC(CC)NCc1c[nH]c2ccccc12 | 22.4µM* | -7.5% | -19.9% | 79.4µM* | -29.6% | 14.1µM*
Cc1ccc(S(=O)(=O)N[C@@H](CCCCN)C(=O)CCl)cc1 | ? | -23.2% | ? | . | 59.1% | 28.2µM*
Cc1ccc(C(=O)NC[C@H]2C[C@@H]3CCN2C[C@@H]3c2cc(-c3ccccc3Br)nc(C)n2)cc1 | . | . | -20.1% | . | . | .
O=C(O)c1ccccc1SSc1ccccc1C(=O)O | 2.3% | ? | ? | -4.0% | 55.8% | 28.2µM*
C=CCN1C(=O)NC(=O)/C(=C/c2cnc(SC)nc2)C1=O | 79.4µM* | 31.6µM* | ? | 4.0% | -49.1% | ?
NCCc1cccc(N)n1 | . | . | -41.0% | . | . | .
CC(=O)Nc1ccc(-c2ccc(=O)n3c2[C@@H]2C[C@@H](CN(C(=O)C4CCCCC4)C2)C3)cc1 | . | . | 65.4%[176 µM] | . | . | .
CCCCn1c(O)c(C(C)=Nc2ccc(C(=O)O)cc2)c(=O)[nH]c1=O | ? | -2.7% | ? | ? | 20.9% | 44.7µM*
O=C1NCCOCCN[C@@H]2CCCC[C@H]12 | . | . | 47.6% | . | . | .
COc1ccccc1OC(C)C(=O)N1CCC(Cc2ccccc2)CC1 (stereo not given) | -16.2% | 5.4% | ? | -26.3% | -17.8% | 50.1µM*
Cc1ccccc1-c1ccc2n1Cc1cnnn1-c1ccccc1-2 | 50.1µM* | . | 6.8% | . | ? | .
CC[C@H]1CN2CC[C@H]1C[C@@H]2CNC(=S)Nc1ccc(N(C)C)cc1 | . | . | 4.3%[176 µM] | . | . | .
